Consider 36 compounds from PubChem BioAssay.

Chain of Neurogenic locus notch homolog protein 3 (Homo sapiens) (Q9UM47 whole entry, looked up): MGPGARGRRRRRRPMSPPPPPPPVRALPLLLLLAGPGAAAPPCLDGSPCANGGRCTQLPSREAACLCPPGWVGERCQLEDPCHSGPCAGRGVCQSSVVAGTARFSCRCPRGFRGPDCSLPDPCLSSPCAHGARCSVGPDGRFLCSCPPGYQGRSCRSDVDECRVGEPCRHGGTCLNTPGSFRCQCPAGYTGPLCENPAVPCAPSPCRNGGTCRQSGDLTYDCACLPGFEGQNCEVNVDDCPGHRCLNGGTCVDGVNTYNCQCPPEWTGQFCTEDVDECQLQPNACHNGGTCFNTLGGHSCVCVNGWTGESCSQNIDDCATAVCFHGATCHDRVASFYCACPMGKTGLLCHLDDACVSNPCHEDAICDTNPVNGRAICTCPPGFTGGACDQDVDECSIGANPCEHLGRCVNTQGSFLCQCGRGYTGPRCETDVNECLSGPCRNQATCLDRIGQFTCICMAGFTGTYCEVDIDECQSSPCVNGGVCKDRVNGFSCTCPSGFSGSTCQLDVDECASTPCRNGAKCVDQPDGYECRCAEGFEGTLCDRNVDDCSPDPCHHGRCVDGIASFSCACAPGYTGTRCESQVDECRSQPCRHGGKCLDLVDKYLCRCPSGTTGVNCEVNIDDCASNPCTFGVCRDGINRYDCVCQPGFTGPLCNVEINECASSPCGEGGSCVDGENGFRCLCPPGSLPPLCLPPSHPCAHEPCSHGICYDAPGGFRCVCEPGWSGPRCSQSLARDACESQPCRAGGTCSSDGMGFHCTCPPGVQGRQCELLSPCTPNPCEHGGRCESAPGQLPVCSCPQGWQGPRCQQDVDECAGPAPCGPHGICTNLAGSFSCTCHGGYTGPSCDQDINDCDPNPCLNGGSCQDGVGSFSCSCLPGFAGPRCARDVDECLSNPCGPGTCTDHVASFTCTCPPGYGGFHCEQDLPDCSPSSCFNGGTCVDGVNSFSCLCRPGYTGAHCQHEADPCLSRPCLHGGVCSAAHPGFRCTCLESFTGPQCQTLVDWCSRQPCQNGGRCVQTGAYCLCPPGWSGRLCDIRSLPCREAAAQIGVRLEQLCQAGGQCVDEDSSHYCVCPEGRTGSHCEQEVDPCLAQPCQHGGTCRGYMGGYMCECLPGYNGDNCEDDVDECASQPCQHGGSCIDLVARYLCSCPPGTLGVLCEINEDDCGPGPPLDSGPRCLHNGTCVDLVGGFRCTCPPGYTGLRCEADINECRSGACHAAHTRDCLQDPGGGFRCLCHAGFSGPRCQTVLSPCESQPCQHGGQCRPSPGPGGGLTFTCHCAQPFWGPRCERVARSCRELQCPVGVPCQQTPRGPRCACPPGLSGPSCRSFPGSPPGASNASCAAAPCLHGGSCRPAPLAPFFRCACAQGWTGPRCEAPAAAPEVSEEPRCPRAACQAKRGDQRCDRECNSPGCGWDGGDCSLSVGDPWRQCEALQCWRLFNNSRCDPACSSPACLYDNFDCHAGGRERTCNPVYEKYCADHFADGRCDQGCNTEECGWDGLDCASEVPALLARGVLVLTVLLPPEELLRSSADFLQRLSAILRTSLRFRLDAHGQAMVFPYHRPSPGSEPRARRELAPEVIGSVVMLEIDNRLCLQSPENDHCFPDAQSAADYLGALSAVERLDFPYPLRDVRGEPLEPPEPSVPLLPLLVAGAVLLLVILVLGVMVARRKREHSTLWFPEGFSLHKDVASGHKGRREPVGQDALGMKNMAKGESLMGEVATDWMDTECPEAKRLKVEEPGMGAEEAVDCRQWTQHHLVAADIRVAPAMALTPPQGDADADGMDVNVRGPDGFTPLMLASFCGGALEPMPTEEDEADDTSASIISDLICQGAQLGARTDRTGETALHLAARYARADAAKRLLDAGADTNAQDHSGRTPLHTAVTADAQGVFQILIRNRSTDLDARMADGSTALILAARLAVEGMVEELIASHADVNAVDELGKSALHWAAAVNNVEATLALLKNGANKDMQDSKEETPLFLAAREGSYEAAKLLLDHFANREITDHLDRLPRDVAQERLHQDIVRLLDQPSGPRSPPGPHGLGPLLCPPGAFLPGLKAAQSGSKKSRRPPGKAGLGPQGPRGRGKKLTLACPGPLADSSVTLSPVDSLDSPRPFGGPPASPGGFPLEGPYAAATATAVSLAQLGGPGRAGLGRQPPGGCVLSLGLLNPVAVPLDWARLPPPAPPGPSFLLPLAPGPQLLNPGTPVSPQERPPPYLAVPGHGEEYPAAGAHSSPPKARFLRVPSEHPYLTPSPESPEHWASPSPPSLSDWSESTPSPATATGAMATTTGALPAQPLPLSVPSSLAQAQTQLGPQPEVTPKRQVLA

The assay concerns the target Neurogenic locus notch homolog protein 3 (Homo sapiens) (UniProt Q9UM47). Kind of assay: NOTCH3 binders on small-molecule microarray, primary screen, biochemical, 635/667 nm fluorescence (AID 1096). To be noted: NOTCH3 binding, 635 nm fluorescence, higher = more signal.
Compound `COc1ccc(C(O)C2C=CC3C(=O)N(c4ccccc4)C(=O)C3N2Nc2ccc(C#N)cc2)c2ccccc12` (stereo unspecified) yielded a composite z-score of 1.08. The value for `COCCOC(=O)N1C(=O)[C@@]2(c3ccccc31)[C@H](C(=O)N1CCN(c3ncccn3)CC1)[C@H]1C(=O)O[C@H](c3ccccc3)[C@H](c3ccccc3)N1[C@@H]2c1ccc(OCCO)cc1` was 0.817. Then `CC=CC(O)C1C=CC2C(=O)N(c3ccccc3)C(=O)C2N1Nc1ccccc1` (stereo unspecified), with 1.09; and `Cc1ccc(S[C@]2(C(=O)NCC(F)(F)F)CC(=O)N(Cc3ccccc3)[C@@H]2c2ccc(CO)cc2)cc1`, with -0.681. For `[N-]=[N+]=Nc1ccccc1C[C@@]1(C(=O)O)N=C(c2ccc(OCCCO)cc2)O[C@@H]1c1ccccc1`, the composite z-score was found to be 0.697. Then `COCCCNC(=O)[C@]1(Cc2ccccc2CN=[N+]=[N-])N=C(c2ccc(OCCCO)cc2)O[C@@H]1c1ccccc1`, with 0.599; and `CC(C)OC(=O)CC(=O)CC(O)c1cccc(C#N)c1` (stereo unspecified), with 0.753; and `CCCC=C(CCC)[C@@H](NP(=O)(c1ccccc1)c1ccccc1)c1ccc(C(F)(F)F)cc1`, with 0.11. Compound `CCCN1C(=O)[C@]2(Cc3ccccc3)N=C(c3ccc(OCCCO)cc3)O[C@@H]2c2ccccc21` showed a composite z-score of 1.13. The value for `C[C@]12C(=O)N(CCCCCCO)[C@@H]3C(=O)N(c4ccc(Cl)cc4)CC=CC31O[C@@H]1/C=C\CCCOC(=O)C12` (stereo partly specified) was -0.353; that for `COCCOC(=O)N1C(=O)[C@@]2(c3ccccc31)[C@H](c1ccc(OCCO)cc1)N1[C@H](c3ccccc3)[C@H](c3ccccc3)OC(=O)[C@H]1[C@@H]2C(=O)Nc1nc2ccccc2s1` was 1.13.

`C=CCN1Cc2ccccc2C[C@@]2(N=C(c3ccc(OCCCO)cc3)O[C@H]2c2ccccc2)C1=O`: the composite z-score worked out at 0.968.

The compound `CN(C)CCCCNC(=O)[C@H]1C[C@H]2C(=O)N3CCC[C@H]3C(=O)N2[C@H]1c1ccc(O)cc1` returned a composite z-score of 0.229. In the case of `COC1(C)CN(Cc2ccccc2Br)[C@H](/C=C/c2ccccc2)[C@H](Cc2ccccc2)O1` (stereo partly specified), the composite z-score is -0.789. The value for `COc1cc(OC)c(C(O)C2C=CC3C(=O)N(c4ccccc4)C(=O)C3N2Nc2ccc(C#N)cc2)cc1Br` (stereo unspecified) was 1.15; that for `O=C(O)[C@]1(Cc2ccccc2)N=C(c2ccc(OCCCO)cc2)O[C@@H]1c1ccccc1` was -0.786; that for `O=C1c2ccccc2[C@@]2(Cc3ccccc3N(C3CC3)C2=O)[C@H](c2ccc(CO)cc2)N1C1CCCCC1` was -0.938. Then `COCCOC(=O)N1C(=O)[C@@]2(c3cc(C#CCC(C(=O)OC)C(=O)OC)ccc31)[C@H](c1ccc(OCCO)cc1)N1[C@H](c3ccccc3)[C@H](c3ccccc3)OC(=O)[C@H]1[C@@H]2C(=O)N1CCN(c2ncccn2)CC1`, with 1.07; and `O=C1O[C@@H](c2ccccc2)[C@@H](c2ccccc2)N2[C@@H](c3ccccc3OCCO)[C@]3(C(=O)Nc4ccc(C#CCCO)cc43)[C@@H](C(=O)N3CCN(c4ncccn4)CC3)[C@H]12`, with 0.59; and `COc1cc(CO)cc(I)c1O[C@H]1C=C(C(=O)NCCO)C[C@@H](N(CC2CCCCC2)C(=O)c2ccc(C(F)(F)F)cc2)[C@@H]1O`, with 0.937.

For the compound `Cc1c(NC(=O)/C(C#N)=C/C=C/c2ccccc2[N+](=O)[O-])c(=O)n(-c2ccccc2)n1C`, the composite z-score turned out to be 0.945. `CCC[C@@H]1C[C@@]1(CCC)[C@@H](NP(=O)(c1ccccc1)c1ccccc1)c1ccc(Cl)cc1` registered a composite z-score of -0.151.

`C=CCN1C(=O)[C@]2(CC=C)N=C(c3ccc(OCCCO)cc3)O[C@@H]2c2ccccc21`: the composite z-score is 1.08. Then `O=C1c2ccccc2[C@](Cc2ccccc2I)(C(=O)NCCN2CCOCC2)[C@H](c2ccc(CO)cc2)N1Cc1ccccc1`, with 1.08.

Compound `COC(=O)[C@@]1(Cc2ccc(F)cc2)[C@H]2c3cc(C(=O)N4CCCC4)n(CCc4c[nH]c5ccc(OC)cc45)c3C[C@H]2CN1C(=O)c1ccccc1` yielded a composite z-score of 1.11. Then `O=C1c2ccccc2[C@](Cc2ccccc2I)(C(=O)NCc2ccccc2)[C@H](c2ccc(CO)cc2)N1C1CCCCC1`, with 0.918; and `COCC(=C=CC[C@H](O)c1cccc(OCCO)c1)C[C@H](O)c1ccccn1`, with 0.0673; and `CN1C2C=C(CCCO)C(C3C(=O)N(C(N)=O)C(=O)C32)C1c1cccs1` (stereo unspecified), with -0.658.

The compound `CN(C)CCCNC(=O)[C@@H]1c2ccccc2C(=O)N(Cc2ccc(OC(F)(F)F)cc2)[C@H]1c1ccc(CO)cc1` showed a composite z-score of 0.951. The value for `CC(C)(C)OC(=O)CC[C@]1(C(=O)NCCN2CCOCC2)N=C(c2ccc(OCCCO)cc2)O[C@H]1c1ccccc1` was -0.532; that for `CC(C)CNC(=O)[C@@H]1c2ccccc2C(=O)N(Cc2cc(F)cc(C(F)(F)F)c2)[C@H]1c1ccc(CO)cc1` was 0.379; that for `C=C(/C(=C/C[C@@H](OC(=O)c1ccncc1)c1ccc(OCCO)cc1)c1cc(C(=O)OC)ccc1OC)C(C)C` was 1.1. Then `C=C(CCCC)/C(=C/C[C@@H](OC(=O)c1ccncc1)c1cccc(OCCO)c1)c1cnc2ccccc2c1`, with 1.06; and `C=CCOC(=O)[C@H]1[C@@H]2C(=O)O[C@@H](c3ccccc3)[C@@H](c3ccccc3)N2[C@@H](c2ccc(OCCOC(=O)[C@H]3C[C@H]4C(=O)N[C@@H](Cc5ccccc5)C(=O)N4[C@H]3c3cccc(OCCO)c3)cc2)[C@]12C(=O)Nc1ccc(I)cc12`, with 1.09; and `Cc1ccc(S[C@]2(C(=O)NC3CC3)CC(=O)N(Cc3ccccc3Cl)[C@@H]2c2ccc(CO)cc2I)cc1`, with 0.304. The value for `C[C@@H]1ON(c2ccc(C(=O)OC(C)(C)C)cc2)[C@H](c2ccc(Br)cc2)[C@H]1C(=O)N1C(=O)OC[C@H]1Cc1ccccc1` was 1.08.
